Compound activity: PubChem BioAssay, several laboratories
Hits are enriched below; roughly 4.2% of the tested compounds scored in any of these assays.
PrPC surface inh = inhibitors of human cell surface prion protein PrPC | P04156 | TR-FRET read-out | inhibition, % at 13.8 µM | 370,000 compounds, 0.43% hits; in the data active means inhibition above about 24%
RecA intein inh = Mtb RecA intein splicing inhibition | 290,000 compounds, 0.75% hits | AID 2221 | inhibition, % (no concentration beside the values) | cell-free RecA intein splicing, fluorescence; in the data active means inhibition above about 30%
Target sequence (P9WHJ3 whole entry, looked up): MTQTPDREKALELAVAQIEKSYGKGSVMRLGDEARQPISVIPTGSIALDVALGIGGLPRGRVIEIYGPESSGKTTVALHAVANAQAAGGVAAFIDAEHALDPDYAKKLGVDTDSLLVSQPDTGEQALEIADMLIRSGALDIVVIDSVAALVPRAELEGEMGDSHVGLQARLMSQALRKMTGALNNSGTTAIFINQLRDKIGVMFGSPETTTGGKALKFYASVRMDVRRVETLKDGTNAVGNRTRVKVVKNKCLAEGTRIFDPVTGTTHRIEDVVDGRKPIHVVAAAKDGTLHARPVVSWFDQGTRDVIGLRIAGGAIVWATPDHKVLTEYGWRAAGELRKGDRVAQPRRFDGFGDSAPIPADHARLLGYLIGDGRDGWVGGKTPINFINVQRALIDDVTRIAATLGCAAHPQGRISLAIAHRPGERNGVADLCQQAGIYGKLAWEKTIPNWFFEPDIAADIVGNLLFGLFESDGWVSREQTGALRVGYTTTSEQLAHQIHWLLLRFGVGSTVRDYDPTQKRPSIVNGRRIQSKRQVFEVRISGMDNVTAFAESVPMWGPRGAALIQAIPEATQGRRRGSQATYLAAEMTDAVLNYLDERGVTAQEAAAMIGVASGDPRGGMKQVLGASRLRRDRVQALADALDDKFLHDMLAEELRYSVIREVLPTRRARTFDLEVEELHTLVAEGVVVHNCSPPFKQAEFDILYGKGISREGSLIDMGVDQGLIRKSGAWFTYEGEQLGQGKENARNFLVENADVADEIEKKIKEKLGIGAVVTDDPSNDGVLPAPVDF
Mtb FBA inh = Mtb fructose-bisphosphate aldolase inhibition. P9WQA3. inhibition, % at 1 µM. 360,000 compounds, 2.3% hits. purified M. tuberculosis FBA, fluorescence read-out; in the data active means inhibition above about 27%
GDH-TPI inh = counter-screen for M. tuberculosis FBA inhibitors: GDH-TPI coupled enzymes; AID 588335; 360,000 compounds, 1.2% hits; GDH-TPI coupled enzyme counterscreen, NADH absorbance; inhibition, % at 4.8 µM; in the data active means inhibition above about 30%
BJeLR lethal = BJeLR cell viability loss | inhibition, % (concentration not given with the values) | AID 1554 | 300,000 compounds, 0.17% hits | BJeLR (HRASV12) viability, CellTiter-Glo ATP luminescence, 48 h; in the data active means inhibition above about 50%
A number is an active result.

CCOc1ccc(N2C(N)=NC(N)=NC2(C)C)cc1 was read as PrPC surface inh inactive, RecA intein inh inactive, Mtb FBA inh inactive, GDH-TPI inh inactive and BJeLR lethal inactive.
`Cc1cc(=O)oc2c(CN3CCCC3)c(O)c(Cl)cc12` gave PrPC surface inh inactive, RecA intein inh inactive, Mtb FBA inh active, GDH-TPI inh inactive and BJeLR lethal inactive.
Screening CSCCC(NC(C)=O)C(=O)Oc1ccc2c3c(c(=O)oc2c1)CCCC3 (centres undefined) returned PrPC surface inh inactive, RecA intein inh inactive, Mtb FBA inh active and GDH-TPI inh inactive.
For CC(=O)c1ccc(N2CCN(S(=O)(=O)c3c(C(=O)N4CCCC4)c(C)n(C)c3C)CC2)cc1 the results were PrPC surface inh inactive, RecA intein inh inactive, Mtb FBA inh inactive, GDH-TPI inh 40 and BJeLR lethal inactive.
For CCn1cc(/C=C(\NC(=O)c2ccccc2)C(=O)NCCCN2CCOCC2)c2ccccc21 the results were PrPC surface inh inactive, RecA intein inh inactive, Mtb FBA inh inactive, GDH-TPI inh 40 and BJeLR lethal inactive.
For Cc1ccc2nc(C)c(C(=O)N/N=C/c3ccccc3[N+](=O)[O-])cc2c1 the results were PrPC surface inh inactive, RecA intein inh inactive, Mtb FBA inh inactive, GDH-TPI inh inactive and BJeLR lethal inactive.
For CCNS(=O)(=O)c1ccc2nc(NC(=O)c3cccnc3)sc2c1 the results were PrPC surface inh inactive, RecA intein inh inactive, Mtb FBA inh inactive, GDH-TPI inh 70 and BJeLR lethal inactive.
`COC(=O)c1cc2c(ccc3ccccc32)oc1=O` gave PrPC surface inh inactive, RecA intein inh inactive, Mtb FBA inh active, GDH-TPI inh inactive and BJeLR lethal inactive.
O=C(c1ccc(Cl)c(Cl)c1)N1CCN(c2ccnc3cc(Cl)ccc23)CC1 was read as PrPC surface inh inactive.
Cc1ccccc1-c1c(C)oc2cc(O)ccc2c1=O was read as PrPC surface inh inactive, RecA intein inh inactive, Mtb FBA inh active, GDH-TPI inh inactive and BJeLR lethal inactive.
`N#C/C(=C\Nc1ccccc1O)c1nc2ccccc2o1` gave PrPC surface inh inactive, RecA intein inh inactive, Mtb FBA inh inactive, GDH-TPI inh 33 and BJeLR lethal inactive.
`O=c1c2cc3cccnc3nc2ncn1CCc1c[nH]c2ccccc12` gave PrPC surface inh inactive.
Screening Cc1cc(C)c2nc(C)cc(Nc3ccc(C(=O)NCCO)cc3)c2c1 returned PrPC surface inh inactive, RecA intein inh inactive, Mtb FBA inh inactive, GDH-TPI inh 59 and BJeLR lethal inactive.
Screening C=C1C(=O)OC2CC3(C)OC3CCC(C)=CC(OC(C)=O)C12 (centres undefined) returned PrPC surface inh inactive, Mtb FBA inh inactive and GDH-TPI inh inactive.
Screening Cc1occc1-c1nnc(SCC(=O)Nc2ccncc2)n1-c1ccccc1 returned PrPC surface inh inactive.
c1ccc(-n2nc3c(ccc4cnnc43)[nH]2)cc1 was read as PrPC surface inh inactive, RecA intein inh inactive, Mtb FBA inh 144, GDH-TPI inh inactive and BJeLR lethal inactive.
Screening CC(C)(O)[C@@H]1Cc2c(ccc3ccc(=O)oc23)O1 returned PrPC surface inh inactive, RecA intein inh inactive, Mtb FBA inh active, GDH-TPI inh inactive and BJeLR lethal inactive.
Cc1cc(NC(=O)COC(=O)c2nccnc2N)n(-c2ccccc2)n1 was read as PrPC surface inh inactive, RecA intein inh inactive, Mtb FBA inh 129, GDH-TPI inh inactive and BJeLR lethal inactive.
For CN(C(=O)c1ccc(S(=O)(=O)c2cccc(Cl)c2)c([N+](=O)[O-])c1)C1CCCCC1 the results were PrPC surface inh inactive, RecA intein inh 35, Mtb FBA inh inactive, GDH-TPI inh inactive and BJeLR lethal inactive.
For CS(=O)(=O)OC12CCCN(C1)/C(=C/c1ccc(Cl)cc1)C2 (centres undefined) the results were PrPC surface inh inactive.
COc1cc(C2/C(=C(\O)c3ccc4c(c3)OCCO4)C(=O)C(=O)N2Cc2ccco2)cc(OC)c1OC (centres undefined) was read as PrPC surface inh inactive, RecA intein inh inactive, Mtb FBA inh inactive and GDH-TPI inh 32.
Screening Cc1cccc(NC(=O)Nc2nc3ncccn3c2-c2ccc(F)cc2)c1 returned PrPC surface inh inactive.
COc1cc(OC)cc(-c2nc3ccccc3s2)c1 was read as PrPC surface inh inactive, RecA intein inh inactive, Mtb FBA inh inactive, GDH-TPI inh inactive and BJeLR lethal inactive.
Screening Cc1c(/C=N/NC(=O)c2cccnc2)c2ccccn2c1C(=O)c1ccc(F)cc1 returned RecA intein inh inactive and BJeLR lethal inactive.
For O=C(N/N=C/c1cc(Br)c(O)c(Br)c1O)c1ccc2c(c1)OCCO2 the results were PrPC surface inh inactive, RecA intein inh inactive, Mtb FBA inh inactive, GDH-TPI inh 31 and BJeLR lethal inactive.
For CCC[C@H]1[C@@H](OC(=O)N2CCN(c3ccccc3)CC2)CC[C@@]23CCCN2C(=O)CCC[C@@H]13 the results were PrPC surface inh inactive.
COc1c(CC=C(C)C)c(O)cc2oc(=O)c3c4ccc(O)cc4oc3c12 was read as RecA intein inh inactive, Mtb FBA inh 142, GDH-TPI inh inactive and BJeLR lethal inactive.
`Cc1cccc(Cn2cc(COC(=O)NCC(C)C)nn2)c1` gave PrPC surface inh inactive.
For C=CCNc1nc(N)c(C(=C(C#N)C#N)c2ccc(Br)cc2)s1 the results were PrPC surface inh inactive, RecA intein inh inactive, Mtb FBA inh 126, GDH-TPI inh inactive and BJeLR lethal inactive.
Screening COc1ccc(C(=O)OCCCN(C)C2CN(Cc3cn(Cc4ccccc4Cl)nn3)S(=O)(=O)C2)cc1OC (centres undefined) returned PrPC surface inh inactive.
CCn1c(-c2ccccc2)c(C(=O)O)c2ccccc21 was read as PrPC surface inh inactive, RecA intein inh inactive, Mtb FBA inh 28, GDH-TPI inh inactive and BJeLR lethal inactive.
Screening CC1=CN2C(=NC(=O)CC2(C)C(=O)N(CC(=O)NC2CCCC2)Cc2ccccc2)C=C1 (centres undefined) returned PrPC surface inh inactive, RecA intein inh inactive, Mtb FBA inh 124, GDH-TPI inh inactive and BJeLR lethal inactive.
CCOC(=O)C1CCCN(CC(=O)/C=C2/N(C)c3ccccc3C2(C)C)C1 (centres undefined) was read as PrPC surface inh inactive, RecA intein inh inactive, Mtb FBA inh inactive, GDH-TPI inh 31 and BJeLR lethal inactive.
For CCN(CC)CCCNc1oc(-c2cccc(Cl)c2)nc1C#N the results were PrPC surface inh inactive, RecA intein inh inactive, Mtb FBA inh 134, GDH-TPI inh inactive and BJeLR lethal inactive.
